The structures appear in SMILES notation. In all, about 420,000 compounds went through this assay and about 64,000 (15%) were called active. Roughly 27% stayed inconclusive and do not appear here. Calls come from the whole dose curve; as a rule, active = well fitted inhibition curve with a large enough effect; inconclusive = small, poorly fitted or top-dose-only effect; inactive = flat fitted curve, though single readings scatter. The list is a sample of the results. Entries that show only a call come without a potency.

Drawing on PubChem BioAssay AID686978 (National Center for Advancing Translational Sciences (NCATS), 2013), this text covers Potency for 31 compounds.
Potency is the fitted concentration of half-maximal effect.

The nature of the assay: qHTS for Inhibitors of human tyrosyl-DNA phosphodiesterase 1 (TDP1): qHTS in cells in absence of CPT. Note: nearly all actives have a fitted effect of over 55% in size. As to conditions: DT40 Tdp1-/- hTDP1 cells, no CPT, ATP luminescence, 48 h; activity change, negative = growth inhibition: at 46.2 µM (top of the series). Summed up:
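DT40 Tdp1-/-;hTDP1 cells, no CPT (DMSO vehicle only), 400 cells/well; compounds pin-transferred; ≥48 hr, 37 °C; CellTiter-Glo 30 min RT dark, luminescence read.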
For orientation: In qHTS, concentration-response curves come from the screen itself.
In the case of `CCOC(=O)[C@]12CCC=C1N(Cc1ccco1)C(=O)[C@H](CC(=O)NCc1cccc(C(F)(F)F)c1)C2`, the Potency was 25.9 µM (active).
In the case of `CN1C(=O)C(CC(N)=O)N(NC(=O)c2ccc(Cl)cc2)C1=S` (stereo unspecified), the Potency entry was “inactive”.
To `CCOc1ccc(C2C(C(=O)NC)=C(C)Nc3nc4ccccc4n32)cc1OC` (stereo unspecified) belongs “inactive”; to `COc1ccc(CNC(=O)c2cc3c(=O)[nH]c4ccccc4c3s2)cc1`, “inactive”.
For `CCOc1ccc(Nc2oc(/C=C/c3ccc(F)cc3)nc2C#N)cc1` the value was “inactive”; for `CCc1cccc(NC(=S)N(CCN(C)C)C2CCN(C(C)C)CC2)c1`, “inactive”.
As to `Cc1cccc(NC(=O)N(Cc2cc3cc(C)cc(C)c3[nH]c2=O)CC2COCCO2)c1` (stereo unspecified), the Potency is 16.4 µM (active).
On to `CC1CCCCC1NC(=O)COC(=O)Cc1ccc(Br)cc1` (stereo unspecified), for which the Potency entry was “inactive”.
To `C=CCn1c(SCC(=O)Nc2nc3ccccc3s2)nnc1-c1ccccc1O` belongs “inactive”; to `CCc1ccccc1NS(=O)(=O)c1ccc2nc(-c3ccccc3)[nH]c2c1`, 9.2 µM (active).
For `COCCCNC(=O)COc1cc(C)c(Cl)c(C)c1` the value was “inactive”.
Turning to `COc1ccc(S(=O)(=O)Nc2cccnc2)c(Cl)c1Cl`, the Potency result is “inactive”.
Turning to `N#C/C(=C(/O)COC(=O)COc1ccc(Cl)cc1)c1nc2ccccc2[nH]1`, the Potency is 4.61 µM (active).
For `CCOc1ccc(S(=O)(=O)NCCC(=O)NNC(=O)c2ccc(F)cc2)cc1` the value was “inactive”; for `CCOc1ccccc1NC(=O)c1cccnc1`, “inactive”; for `COc1ccc(OCC(=O)NCCc2ccc(S(N)(=O)=O)cc2)cc1`, “inactive”.
For `COC(=O)c1ccccc1NC(=O)C1CCN(C(=O)N2CCOc3ccccc32)CC1` the value was 23.1 µM (active); for `CC(=O)N1C(=O)C2(Nc3ccccc3N2)c2ccccc21`, “inactive”.
For `CCN(CC)c1ccc(/C=N/NC(=O)CNC(=O)c2cccnc2)cc1` the value was “inactive”; for `CCC(=O)Nc1ccc2nn(-c3ccc(F)cc3)nc2c1`, “inactive”; for `Cn1c(=O)n(Cc2c(F)cccc2Cl)c(=O)c2c1nc1n2CCN1c1ccc(F)cc1`, “inactive”.
`CSc1ccc(NC(=O)Cn2nnnc2-c2ccccc2F)cc1`: the Potency result is “inactive”.
To `CCCCCn1c(CCNC(=O)c2ccc(F)cc2)nc2ccccc21` belongs 18.4 µM (active); to `CC(C)c1cc(C(=O)N/N=C/c2ccoc2)c(O)c(C(C)C)c1`, “inactive”.
To `O=c1[nH]nc(CSCc2ccccc2Cl)[nH]1` belongs “inactive”.
On to `CC(=O)Oc1ccc(-c2nc3c(C)cccc3c(=O)o2)cc1`, for which the Potency entry was “inactive”.
To `COC(=O)c1c(-c2ccsc2)oc2ccc(-c3cc(OC)c(OC)c(OC)c3)cc12` belongs 16.4 µM (active); to `CCOc1ccccc1NS(=O)(=O)c1c[nH]c(C(=O)OC)c1`, “inactive”.
Regarding `O=C(NCCc1ccc(C(F)(F)F)cc1)c1ccc2c(c1)OCO2`, the Potency entry is “inactive”.
As for `CN(CC(=O)NCCc1ccccn1)S(=O)(=O)c1ccc(Cl)cc1`, the Potency result was “inactive”.
To `O=c1c([N+](=O)[O-])cccn1Cc1ccc(F)cc1Cl` belongs 20.6 µM (active).
